DAX1 inh-1: NR0B1 (DAX1) inhibition | HEK293 Gal4-DAX1 luciferase reporter, luminescence | AID 504766 | inhibition, % at 6.75 µM | P51843 | actives 0.99% (n = 340,000);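 active = inhibition above the mean over all tested compounds plus 3 SD, cut at about 4.2% in these data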;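 also: 0% = DAX1-transfected cells with DMSO and 100% = empty-vector control cells with DMSO; inhibition shows as a rise in luminescence from relieved DAX1 repression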
Target sequence (P51843 207-470 limits assumed): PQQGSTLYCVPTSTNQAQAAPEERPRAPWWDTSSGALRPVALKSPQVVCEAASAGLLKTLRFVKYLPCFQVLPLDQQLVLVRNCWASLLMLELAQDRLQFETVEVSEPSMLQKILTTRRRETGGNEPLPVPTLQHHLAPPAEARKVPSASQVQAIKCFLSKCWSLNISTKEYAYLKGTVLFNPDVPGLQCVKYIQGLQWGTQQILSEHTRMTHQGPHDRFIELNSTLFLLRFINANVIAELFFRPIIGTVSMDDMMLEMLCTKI
ssDAF12 agonist: activators of S. stercoralis DAF-12 nuclear receptor. HEK293 ssDAF-12/GRIP1 lit1-tk-luc reporter, luminescence; % of 3 µM dafachronic acid response. activation, % at 6.8 µM. actives 1% (n = 370,000);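 active = activation above the mean over all tested compounds plus 3 SD, cut at about 0.9% in these data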;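 also: 0% = DMSO-only wells and 100% = 3 µM delta7-dafachronic acid wells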
hcDAF-12 act: H. contortus DAF-12 activation, primary screen; actives 1.4% (n = 370,000); HEK293 hcDAF-12 lit1-tk-luc reporter, luminescence; 0% DMSO, 100% Δ7-dafachronic acid; AID 652067; activation, % at 6.8 µM;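 active = activation above the mean of all tested compounds plus 3 SD, cut at about 5.5% in these data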;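 also: 100% = response to 3 µM Δ7-dafachronic acid high control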
PolyA inhibitor: yeast polyadenylation inhibition | S. cerevisiae SKY197-pL101 polyadenylation reporter, beta-gal luminescence; efflux-impaired pdr1/pdr3 knockout yeast; score 100 = 6 SD above DMSO | AID 1875 | activity score, % at 12 µM | actives 0.02% (n = 300,000);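 active = lowest replicate activity score at least 50, where 100 means six control SD above control mean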;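 also: yeast exposed to compound for 9 h at 30 °C; higher score means more reporter readthrough which indicates perturbed polyadenylation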
DAX1 inh-2: inhibitors of DAX1 repression of SF-1 activated StAR promoter | HEK293T StAR-luciferase reporter, SF-1/DAX-1 repression relief | inhibition, % at 6.8 µM | actives 1.1% (n = 370,000) | AID 652010;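 active = inhibition above the mean over all tested compounds plus 3 SD, cut at about 3.6% in these data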;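 also: 0% = DAX-1 cells with DMSO and 100% = cells lacking DAX-1 with DMSO; higher inhibition means more luminescence from relief of DAX-1 repression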
hgDAF-12 ag: activates the H. glycines DAF-12 receptor ligand-binding domain; activation, % at 6.8 µM; HEK293 GAL4-hgDAF12 UAS-luciferase reporter, agonist luminescence; normalized to butyrate control; AID 687014; actives 1.8% (n = 370,000);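 active = activation above a cutoff set at the mean of all screened compounds plus 3 SD, cut at about 10% in these data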;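 also: 0% = DMSO wells and 100% = sodium butyrate wells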
* marks the source's active call; other numbers are inactive results. Rows were chosen to be rich in hits. Some 4.1% of all compounds tested hit in one or more screens of this group.

How did C/C(=N\NC(=S)Nc1cc(S(=O)(=O)N2CCOCC2)ccc1Cl)c1ccc(N2CCOCC2)cc1 do in these assays?
DAX1 inh-1: -2.5; ssDAF12 agonist: -1.6; hcDAF-12 act: -1.9; PolyA inhibitor: 2.7; DAX1 inh-2: -0.3; hgDAF-12 ag: -2.3

What do the screens show for `COc1cc(/C=C/C(=O)c2c(O)cc(C)oc2=O)cc(OC)c1O`?
DAX1 inh-1: 0.6; ssDAF12 agonist: -0.4; hcDAF-12 act: -0.6; PolyA inhibitor: 10.2; DAX1 inh-2: -0.4; hgDAF-12 ag: -1.5

Results for O=C(NC1CCCC1)C(c1ccc(F)cc1)N(C(=O)c1csnn1)C1CCCC1 (stereo not drawn) ?
DAX1 inh-1: 5.9*; ssDAF12 agonist: -1.2; hcDAF-12 act: -1.7; PolyA inhibitor: -3.7; DAX1 inh-2: 0.1; hgDAF-12 ag: 1.3

How did O=C(CSc1nnc(-c2cccnc2)n1-c1ccc(Cl)cc1)Nc1ccccc1-c1ccccc1 do in these assays?
ssDAF12 agonist: -1.5; hcDAF-12 act: -2.5; DAX1 inh-2: -1.2; hgDAF-12 ag: -2.0

Results for O=C(COc1ccc([N+](=O)[O-])cc1Cl)N1CCc2ccccc21 ?
DAX1 inh-1: 1.1; ssDAF12 agonist: 0.8; hcDAF-12 act: 4.9; DAX1 inh-2: 4.4*; hgDAF-12 ag: 8.8

Results for Cc1cc(C)n2nc(SCC(=O)N3CCc4ccccc43)nc2n1 ?
DAX1 inh-1: 0.0; ssDAF12 agonist: -1.7; hcDAF-12 act: -1.1; PolyA inhibitor: -2.6; DAX1 inh-2: 0.4; hgDAF-12 ag: -0.1

Results for S=c1[nH]nc(-c2n[nH]c3c2CCC3)n1N=Cc1c[nH]c2ccccc12 ?
ssDAF12 agonist: -0.9; hcDAF-12 act: -1.1; DAX1 inh-2: 0.9; hgDAF-12 ag: -5.0

How did COc1cc(/C=C2/C(=N)N3N=C(CC(=O)N4CCOCC4)SC3=NC2=O)ccc1OCc1ccc(F)cc1 do in these assays?
DAX1 inh-1: 0.6; ssDAF12 agonist: 0.0; hcDAF-12 act: 3.2; PolyA inhibitor: -6.0; DAX1 inh-2: 3.8*; hgDAF-12 ag: 9.3

What do the screens show for `CN1C2=C(C(=O)CC(C)(C)C2)C(c2cccs2)C2=C1CC(C)(C)CC2=O`?
DAX1 inh-1: 5.3*; ssDAF12 agonist: -0.9; hcDAF-12 act: -1.6; PolyA inhibitor: 11.5; DAX1 inh-2: -0.5; hgDAF-12 ag: -0.3

What do the screens show for `O=C(CCc1ccccc1)Nc1ccc2ccccc2n1`?
DAX1 inh-1: 2.5; ssDAF12 agonist: -0.8; hcDAF-12 act: 5.4; PolyA inhibitor: 8.0; DAX1 inh-2: 3.4; hgDAF-12 ag: 12.2*

What do the screens show for `CNCc1cc(Br)c(OCC(=O)Nc2ccccc2OC)c(OC)c1`?
DAX1 inh-1: -0.7; ssDAF12 agonist: -1.3; hcDAF-12 act: -1.1; PolyA inhibitor: 3.6; DAX1 inh-2: 0.3; hgDAF-12 ag: 0.6

How did COc1ccc([C@H]2C=C3CN(C(=O)OC(C)(C)C)S(=O)(=O)[C@H]3C[C@H]2OC(=O)c2ccc(C(F)(F)F)cc2)cc1 do in these assays?
DAX1 inh-1: 1.8; ssDAF12 agonist: -0.1; hcDAF-12 act: 5.7*; PolyA inhibitor: -7.0; DAX1 inh-2: 1.3; hgDAF-12 ag: 0.3

Results for O=c1cc(-c2ccccc2)oc2ccc(Br)cc12 ?
DAX1 inh-1: 0.6; ssDAF12 agonist: 0.0; hcDAF-12 act: 2.7; DAX1 inh-2: 1.5; hgDAF-12 ag: 6.3

How did C[C@H]1CN(S(=O)(=O)C(C)(C)C)[C@@H](CCO)/C1=C\CCO do in these assays?
ssDAF12 agonist: -0.2; hcDAF-12 act: -0.3; DAX1 inh-2: 0.2; hgDAF-12 ag: -0.9

Results for CN(CCCOC(=O)c1cc2ccccc2o1)C1CN(Cc2cn(Cc3ccccc3Cl)nn2)S(=O)(=O)C1 (stereo not drawn) ?
ssDAF12 agonist: -0.5; hcDAF-12 act: 0.0; DAX1 inh-2: 2.6; hgDAF-12 ag: 3.9

What do the screens show for `CCCCNc1c(-c2ccc(SC3CCCCC3)cc2)nc2ccccn12`?
DAX1 inh-1: 5.1*; ssDAF12 agonist: 0.5; hcDAF-12 act: 3.6; PolyA inhibitor: 19.5; DAX1 inh-2: 4.0*; hgDAF-12 ag: 11.8*

Results for O=C(CCNc1ccccc1)c1ccc2c(c1)OCO2 ?
DAX1 inh-1: 4.8*; ssDAF12 agonist: 0.7; hcDAF-12 act: 3.8; PolyA inhibitor: 16.5; DAX1 inh-2: 2.9; hgDAF-12 ag: 11.3*

What do the screens show for `Cc1ccccc1C(=O)NC=C1C(=O)OC(C)(C)OC1=O`?
DAX1 inh-1: 4.2*; ssDAF12 agonist: -0.8; hcDAF-12 act: 1.2; PolyA inhibitor: inconclusive; DAX1 inh-2: -0.4; hgDAF-12 ag: 0.2

How did Cn1c(=O)c2c(-c3ccccc3)n(-c3ccccc3N)cc2n(C)c1=O do in these assays?
DAX1 inh-1: 2.0; ssDAF12 agonist: -0.1; hcDAF-12 act: 3.5; DAX1 inh-2: 2.4; hgDAF-12 ag: 12.5*

Results for O=C(CC1NCCc2ccccc21)Nc1ccccc1 (stereo not drawn) ?
DAX1 inh-1: 1.8; ssDAF12 agonist: 0.9*; hcDAF-12 act: 5.3; PolyA inhibitor: -3.7; DAX1 inh-2: 1.5; hgDAF-12 ag: 2.8

How did CCCN1C2CCCC1CC(NC(=O)c1ccccc1OC)C2 (stereo not drawn) do in these assays?
DAX1 inh-1: -0.5; ssDAF12 agonist: -0.6; hcDAF-12 act: -1.9; PolyA inhibitor: -8.9; DAX1 inh-2: 1.0; hgDAF-12 ag: 2.3

How did COc1ccc(C(=O)C(C)OC(=O)COc2ccccc2)cc1 (stereo not drawn) do in these assays?
DAX1 inh-1: 0.1; ssDAF12 agonist: -0.7; hcDAF-12 act: 0.5; DAX1 inh-2: 3.8*; hgDAF-12 ag: -3.0

How did CCCCN1C(=O)N(c2ccc(Cl)cc2)C(C)(O)CC1(C)C (stereo not drawn) do in these assays?
DAX1 inh-1: 4.5*; ssDAF12 agonist: -1.7; hcDAF-12 act: -0.1; PolyA inhibitor: -19.6; DAX1 inh-2: 0.1; hgDAF-12 ag: 0.2

Results for CSc1ccccc1OCc1cc(C(=O)NCc2cccc(C)n2)no1 ?
DAX1 inh-1: 2.1; ssDAF12 agonist: -0.8; hcDAF-12 act: 4.2; PolyA inhibitor: 5.6; DAX1 inh-2: 3.2; hgDAF-12 ag: 11.0*

Results for c1ccc(-c2nc3ccccc3o2)nc1 ?
DAX1 inh-1: 4.1; ssDAF12 agonist: 0.0; hcDAF-12 act: 4.5; PolyA inhibitor: -9.3; DAX1 inh-2: 0.9; hgDAF-12 ag: 7.6

What do the screens show for `Oc1ccc(Nc2ccccc2F)c2cccnc12`?
ssDAF12 agonist: 0.5; hcDAF-12 act: 2.8; hgDAF-12 ag: 3.4

Results for Cc1cc(C)nc(CC(N)=O)n1 ?
DAX1 inh-1: 5.9*; ssDAF12 agonist: -1.5; hcDAF-12 act: 0.0; PolyA inhibitor: 4.9; DAX1 inh-2: -0.4; hgDAF-12 ag: 0.1

Results for O=C(Cc1cn(Cc2ccccc2)c2ccccc12)Nc1ccc(Nc2cccnc2)c(Br)c1 ?
ssDAF12 agonist: -1.6; hcDAF-12 act: -2.8; DAX1 inh-2: -0.7; hgDAF-12 ag: 0.8

What do the screens show for `CC(N)C(=O)NC(C(=O)N1CCCC1C(=O)NC(c1ccccc1)c1ccccc1)C(C)C` (stereo not drawn)?
DAX1 inh-1: 0.4; ssDAF12 agonist: -1.1; hcDAF-12 act: -0.6; DAX1 inh-2: -0.2; hgDAF-12 ag: -1.4

Results for COc1cccc(-c2sc3ccc(OC)cc3c2-c2cnc(N3CCOCC3)nc2)c1 ?
ssDAF12 agonist: -1.0; hcDAF-12 act: -0.8; DAX1 inh-2: 1.9; hgDAF-12 ag: 10.9*
